Measured values from PubChem BioAssay AID624325 (Sanford-Burnham Center for Chemical Genomics, 2012).
Among all 2,300 compounds or so, about 1,000 (43%) were called active. So high a share suggests a set chosen from earlier hits. Not all results are given here. A number with no mark means an inactive call.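 How the source made its calls: active means compounds inhibiting the enzyme by at least 50% at 15 µM in any one of the replicates; inactive means the rest.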

Each compound was assayed against Fatty acid synthase (Homo sapiens) (UniProt P49327) (assay: FAS thioesterase domain inhibitors, confirmation, biochemical, fluorescence intensity, single concentration (AID 624325;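 further: 0% = enzyme with DMSO only and 100% = wells lacking enzyme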)). Conditions: recombinant FAS-TE, OMFH fluorogenic substrate, at 15 µM, active compounds read high.
Fatty acid synthase (Homo sapiens), sequence (P49327 whole entry, looked up, the tested form may be a part): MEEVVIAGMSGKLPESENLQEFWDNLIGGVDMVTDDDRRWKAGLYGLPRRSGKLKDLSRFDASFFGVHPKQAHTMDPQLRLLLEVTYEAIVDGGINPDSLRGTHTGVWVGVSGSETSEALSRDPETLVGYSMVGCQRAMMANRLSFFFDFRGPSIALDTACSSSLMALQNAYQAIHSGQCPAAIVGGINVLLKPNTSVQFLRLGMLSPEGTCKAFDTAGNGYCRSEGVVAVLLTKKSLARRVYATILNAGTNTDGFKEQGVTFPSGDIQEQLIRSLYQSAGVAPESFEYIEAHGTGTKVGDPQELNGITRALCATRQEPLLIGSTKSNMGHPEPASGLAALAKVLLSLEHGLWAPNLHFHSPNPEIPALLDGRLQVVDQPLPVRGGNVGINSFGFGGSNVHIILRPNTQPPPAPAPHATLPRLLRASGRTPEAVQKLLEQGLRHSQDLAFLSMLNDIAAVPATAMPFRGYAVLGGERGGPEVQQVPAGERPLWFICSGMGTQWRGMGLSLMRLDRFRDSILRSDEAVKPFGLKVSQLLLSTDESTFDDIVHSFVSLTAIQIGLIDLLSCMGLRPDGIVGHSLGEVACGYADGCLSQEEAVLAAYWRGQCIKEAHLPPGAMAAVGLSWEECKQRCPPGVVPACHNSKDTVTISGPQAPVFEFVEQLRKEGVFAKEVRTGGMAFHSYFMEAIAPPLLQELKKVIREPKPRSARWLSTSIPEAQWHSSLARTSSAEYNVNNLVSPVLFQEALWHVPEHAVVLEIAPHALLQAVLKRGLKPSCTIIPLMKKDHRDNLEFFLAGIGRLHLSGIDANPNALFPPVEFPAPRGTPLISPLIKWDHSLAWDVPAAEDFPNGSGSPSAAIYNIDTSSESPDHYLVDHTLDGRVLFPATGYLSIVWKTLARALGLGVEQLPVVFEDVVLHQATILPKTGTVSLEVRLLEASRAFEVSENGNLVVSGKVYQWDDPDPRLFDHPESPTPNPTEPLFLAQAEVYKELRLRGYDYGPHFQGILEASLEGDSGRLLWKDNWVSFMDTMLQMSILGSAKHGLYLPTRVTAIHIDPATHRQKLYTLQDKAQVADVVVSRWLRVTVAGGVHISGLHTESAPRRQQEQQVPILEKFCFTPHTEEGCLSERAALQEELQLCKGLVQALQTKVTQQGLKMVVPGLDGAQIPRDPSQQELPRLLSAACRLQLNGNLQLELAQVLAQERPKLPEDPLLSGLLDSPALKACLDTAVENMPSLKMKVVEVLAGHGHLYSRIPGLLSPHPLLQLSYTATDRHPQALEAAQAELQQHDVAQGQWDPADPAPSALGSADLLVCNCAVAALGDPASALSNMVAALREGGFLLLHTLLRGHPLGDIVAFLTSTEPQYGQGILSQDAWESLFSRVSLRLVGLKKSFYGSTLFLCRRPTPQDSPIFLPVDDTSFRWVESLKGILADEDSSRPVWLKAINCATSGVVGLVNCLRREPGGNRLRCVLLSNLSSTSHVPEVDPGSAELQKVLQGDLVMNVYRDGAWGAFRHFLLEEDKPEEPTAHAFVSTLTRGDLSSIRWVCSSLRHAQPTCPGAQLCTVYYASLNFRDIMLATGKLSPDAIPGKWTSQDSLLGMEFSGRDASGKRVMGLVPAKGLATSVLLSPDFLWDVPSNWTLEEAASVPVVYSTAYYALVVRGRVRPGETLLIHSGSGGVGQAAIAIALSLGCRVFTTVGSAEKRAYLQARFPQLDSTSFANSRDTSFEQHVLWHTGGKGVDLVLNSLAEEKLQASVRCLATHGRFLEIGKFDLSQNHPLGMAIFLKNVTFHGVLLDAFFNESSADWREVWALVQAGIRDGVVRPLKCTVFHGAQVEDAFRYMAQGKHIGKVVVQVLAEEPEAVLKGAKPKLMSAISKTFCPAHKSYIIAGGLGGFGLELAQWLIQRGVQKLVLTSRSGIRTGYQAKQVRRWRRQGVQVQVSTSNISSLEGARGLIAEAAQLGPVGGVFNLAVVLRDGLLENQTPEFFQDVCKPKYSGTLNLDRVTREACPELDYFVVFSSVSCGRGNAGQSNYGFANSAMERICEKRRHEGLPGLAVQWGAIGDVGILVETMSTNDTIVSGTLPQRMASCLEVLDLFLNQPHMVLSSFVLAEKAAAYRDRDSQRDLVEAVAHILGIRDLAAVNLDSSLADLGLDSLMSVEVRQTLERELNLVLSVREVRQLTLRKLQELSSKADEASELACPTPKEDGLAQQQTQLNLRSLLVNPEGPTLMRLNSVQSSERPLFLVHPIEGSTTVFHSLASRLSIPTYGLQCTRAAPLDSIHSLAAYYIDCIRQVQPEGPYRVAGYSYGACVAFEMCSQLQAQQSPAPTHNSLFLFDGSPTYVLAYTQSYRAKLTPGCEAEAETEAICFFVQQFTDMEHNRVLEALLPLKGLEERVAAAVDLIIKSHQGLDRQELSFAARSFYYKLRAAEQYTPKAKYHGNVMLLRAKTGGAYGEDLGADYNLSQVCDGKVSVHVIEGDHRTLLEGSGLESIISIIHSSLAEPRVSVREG

SMILES	inhibition
Cc1cccc(NC(=O)c2cc([N+](=O)[O-])ccc2N2CCN(C)CC2)c1	54% (active)
CNC(=O)/C(=C\C=C\c1ccccc1)NC(=O)c1ccc([N+](=O)[O-])cc1	91.7% (active)
COc1ccc([N+](=O)[O-])cc1NC(=O)CC1SC(=Nc2cccc(C)c2C)N(/N=C(\C)c2ccc(C)cc2)C1=O (stereo not given)	25.8%
O=C(CC(c1ccccc1)c1ccccc1)NCC(O)c1ccc([N+](=O)[O-])cc1 (stereo not given)	55.1% (active)
COc1ccc(C2CC(c3ccccc3)=NN2C(=O)c2ccc(Cl)c([N+](=O)[O-])c2)cc1 (stereo not given)	21.3%
COc1ccc(CNC(=O)C[C@H]2C[C@H](C(=O)N3CCOCC3)[C@@]3(CCC4CCCC4)c4[nH]c5ccc(Cl)cc5c4CCN3C2=O)cc1OC	83.3% (active)
O=c1ccc2c(-c3ccccc3S(=O)(=O)O)c3ccc(O)c(O)c3oc-2c1O	56.1% (active)
O=C(Nc1ccccc1)c1nnsc1S(=O)(=O)c1ccc(Cl)cc1	72.3% (active)
Oc1c(Cl)cc(Cl)c(Cl)c1Cc1c(O)c(Cl)cc(Cl)c1Cl	70.1% (active)
O=C1NC(Cc2ccccc2)c2nc3ccc(Br)cc3c(=O)n2-c2cc3ccccc3cc21 (stereo not given)	30.7%
COc1ccccc1C1CC(=O)n2c(nc(-c3ccccc3)c2-c2ccccc2)S1 (stereo not given)	0.79%
Cc1ccc2c(c1)-c1c(ssc1=S)C(C)(C)N2C(=O)CN1C(=O)c2ccccc2C1=O	2.45%
CC1(C)CC(=O)c2c(n(S(=O)(=O)c3ccccc3)c3ccc(NS(=O)(=O)c4ccccc4)cc23)C1	19.9%
Cc1cc(C(=O)COc2ccccc2[N+](=O)[O-])c(C)n1-c1cccc(S(=O)(=O)N2CCOCC2)c1	21.2%
O=C(OC1CCOC1=O)c1ccc(-c2nc3ccccc3s2)s1 (stereo not given)	35.3%
CCCN1Cc2cccc(C(=O)Nc3ccc(S(=O)(=O)N4CCCCCC4)cc3)c2C1=O	0.41%
CC(C=Cc1ccccc1)=NNS(=O)(=O)c1ccc([N+](=O)[O-])cc1	71.2% (active)
CCC(CC)COC(=O)C1=C(C)NC(=O)NC1c1ccc([N+](=O)[O-])cc1 (stereo not given)	78.8% (active)
CC(C)Oc1ccc(Cc2n[nH]c(=S)n2Cc2ccccc2)cc1Cl	39.1% (active)
O=C(Nc1nnc(SCc2ccccc2Cl)s1)c1cccc([N+](=O)[O-])c1	51.7% (active)
